The values below come from publication PMC11062922 (Nature Chemical Biology, 2023).

Holding throughout (design): species or system human, MV4-11 + K-562 + COLO205 + SK-N-BE2 + OVCAR-8
In one test the test system is MET. The conditions noted are these: read-out: apparent Kd; compound concentrations:100 nM and 1000 nM (sheet 'Samples'); n = 1.
A further test has as its system CHEK1. The conditions noted are these: read-out: apparent Kd, n = 1.
A further test relates to PIM1. To be noted: read-out: apparent Kd; compound concentrations: 100 nM and 1000 nM (sheet 'Samples'), CATDS: 4.3475641275587597E-2; n = 1.
A further test deals with AXL. To be noted: read-out: apparent Kd, n = 1.
The test system of a further test is RAB5C. The conditions noted are these: read-out: apparent Kd; compound concentrations:100 nM and 1000 nM (sheet 'Samples'); n = 1.
The next test deals with EIF2AK1. To be noted: read-out: apparent Kd, n = 1.
A further test has as its system MAP4K3. To be noted: read-out: apparent Kd, n = 1.
A further test relates to TAOK3. The conditions noted are these: read-out: apparent Kd, compound concentrations: 100 nM and 1000 nM (sheet 'Samples'), n = 1.
The next test has as its system PRKCA. The conditions noted are these: read-out: apparent Kd, compound concentrations: 100 nM and 1000 nM (sheet 'Samples'), n = 1.
The next test concerns PRKCQ. The conditions noted are these: read-out: apparent Kd, compound concentrations: 100 nM and 1000 nM (sheet 'Samples'), n = 1.
The subject of a further test is FECH. To be noted: read-out: apparent Kd, n = 1.
In a further test the test system is MST1R. To be noted: read-out: apparent Kd, compound concentrations: 100 nM and 1000 nM (sheet 'Samples'), n = 1.
The test system of another test is STK11. To be noted: read-out: apparent Kd; compound concentrations: 100 nM and 1000 nM (sheet 'Samples'), CATDS: 6.0653418391634698E-2; n = 1.
The test system of the next test is FGFR1. To be noted: read-out: apparent Kd, n = 1.
Another test relates to NUAK2. The conditions noted are these: read-out: apparent Kd, compound concentrations: 100 nM and 1000 nM (sheet 'Samples'), n = 1.
In the next test the test system is PAK6. To be noted: read-out: apparent Kd, n = 1.
[1] abbreviates: compound concentrations:100 nM and 1000 nM (sheet 'Samples').

Where two headings read alike, the source gives them in different places.

For `CS(=O)(=O)Cc1ccc(Nc2nccc(-c3c(-c4cccc(NC(=O)C5CCCCC5)c4)nn4ncccc34)n2)cc1` [GSK350559A], the potency estimated from few doses in the test on MET is 1780 nM.

With `COc1ccc(Nc2nccc(N3CCC(NC(=O)Nc4ccc5c(c4)OCO5)C3)n2)cc1` (centres unmarked) [GSK1379745A], the potency estimated from few doses in the test on CHEK1 (compound concentrations: 100 nM and 1000 nM (sheet 'Samples'), CATDS: 3.4900444296342099E-2) was 2070 nM; with PIM1 it was 1260 nM. `CCn1cc(-c2ccnc3[nH]c(-c4cccc(CN(C)C)c4)cc23)c(-c2ccc(NC(=O)N(C)C)cc2)n1` [GSK1070916]: the potency estimated from few doses is 891 nM in the test with AXL (setting [1]) and 1430 nM in the test on RAB5C. In the case of `CC(C)c1nc(-c2cccc(NS(=O)(=O)c3ccccc3)c2)c(-c2ccnc(Nc3ccc4c(c3)CN(C)CC4)n2)s1` [GSK1649598A], the potency estimated from few doses in the test with EIF2AK1 (compound concentrations: 100 nM and 1000 nM (sheet 'Samples'), CATDS: 1.2049138134939999E-2) is 2290 nM; in the test on MAP4K3 (compound concentrations: 100 nM and 1000 nM (sheet 'Samples'), CATDS: 1.29423166532144E-2) it was 1570 nM; with TAOK3 (CATDS: 1.6812822211495999E-2) it was 600 nM. On to `Cn1cc(C2=C(c3cn(CCCO)c4ccccc34)C(=O)NC2=O)c2ccccc21` [RO0317377-000], for which the potency estimated from few doses in the test with PRKCA (CATDS: 0.117489729482602) is 1240 nM; with PRKCQ (CATDS: 9.7872401763747702E-2), 2020 nM. On to `COc1cc(Nc2ccnc3cc(-c4ccncc4)ccc23)cc(OC)c1OC.Cl` [GW494610A], for which the potency estimated from few doses is 1070 nM with FECH (compound concentrations: 100 nM and 1000 nM (sheet 'Samples'), CATDS: 2.4367792327904599E-2); 1280 nM in the test on MST1R (CATDS: 2.33652063903033E-2). As for `NC(=O)c1cccc(Nc2nccc(Nc3cccc4[nH]ncc34)n2)c1` [GW782612X], in the test on STK11, the potency estimated from few doses is 342 nM. For `O=C1N=C(NCc2cccs2)SC1Cc1ccc2ncccc2c1` (centres unmarked) [RO4629078-000], the potency estimated from few doses in the test with AXL (compound concentrations: 100 nM and 1000 nM (sheet 'Samples'), CATDS: 8.9637378169906395E-3) was 899 nM; in the test with CHEK1 (compound concentrations: 100 nM and 1000 nM (sheet 'Samples'), CATDS: 9.1517924527920996E-3), 847 nM; with FGFR1 (compound concentrations: 100 nM and 1000 nM (sheet 'Samples'), CATDS: 7.8188916788292304E-3), 1400 nM; in the test on NUAK2 (CATDS: 9.28769092053984E-3) it was 813 nM; in the test on PAK6 (compound concentrations: 100 nM and 1000 nM (sheet 'Samples'), CATDS: 5.6767334452466102E-2), 43.4 nM; with PRKCQ (CATDS: 4.8799216922885302E-2) it was 52.1 nM.

Consider `O=C1N=C(NCCc2cccc(Cl)c2)S/C1=C\c1ccc2ncccc2c1` [RO4509201-000], for which the potency estimated from few doses with FECH (compound concentrations: 100 nM and 1000 nM (sheet 'Samples'), CATDS: 5.2952837559238602E-2) was 2080 nM.

Consider `CS(=O)(=O)CCNCc1ccc(-c2ccc3ncnc(Nc4ccc(OCc5cccc(F)c5)c(C(F)(F)F)c4)c3c2)o1` [GW576484X], for which the potency estimated from few doses in the test with MST1R (CATDS: 4.8936571303095901E-2) is 2070 nM. For `CCN(CC)CCOc1ccc(Nc2ncc3cc(-c4c(Cl)cccc4Cl)c(=O)n(C)c3n2)cc1` [SB-601273], the potency estimated from few doses was 802 nM with EIF2AK1 (setting [1]) and 388 nM in the test with FGFR1 (setting [1]).

Consider `Cc1cccc(Nc2nc(NCCN)ncc2C(N)=O)c1` [GSK1292139B], for which the potency estimated from few doses in the test with PRKCA (CATDS: 7.8456539991917998E-2) was 1100 nM.

`CN1C(=O)c2ccccc2N(C)c2nc(Nc3cnn(C4CCNCC4)c3)ncc21` [XMD-17-51]: the potency estimated from few doses in the test with NUAK2 (CATDS: 1.40993766530741E-2) is 1630 nM; with TAOK3 (CATDS: 4.0612086764621601E-2), 78.3 nM. `COc1cc(/C=N/Nc2ncnc3[nH]ncc23)ccc1O` [GW578748X]: in the test with CHEK1 (setting [1]), the potency estimated from few doses is 592 nM.

For the compound `COc1cc2ncn(-c3cc(OCCCc4ccccc4)c(C(N)=O)s3)c2cc1OC` [GSK205189A], the potency estimated from few doses in the test on PAK6 (setting [1]) is 1960 nM.

On to `Cn1cc(-c2cnc(N)c3c(-c4ccc5c(c4)CCN5C(=O)Cc4ccccc4)csc23)cn1` [GSK2593074A], for which, in the test on MAP4K3 (setting [1]), the potency estimated from few doses is 1570 nM. With `Cn1cc(-c2ccc3c(c2)CCN3C(=O)Cc2cccc(Cl)c2)c2c(N)ncnc21` [GSK2606590A], the potency estimated from few doses in the test with EIF2AK1 (compound concentrations: 100 nM and 1000 nM (sheet 'Samples'), CATDS: 0.41818384912394302) is 679 nM. As for `COc1cc2ncn(-c3cc(OCc4ccncc4)c(C(N)=O)s3)c2cc1OC` [GSK336313A], the potency estimated from few doses in the test on FECH (setting [1]) is 2250 nM. On to `Cl.Cn1c(=O)c(Cc2ccc(F)cc2F)cc2cnc(NC3CCOCC3)nc21` [RO3308757-001], for which, in the test with PAK6 (setting [1]), the potency estimated from few doses was 1650 nM.
